Screening results deposited in PubChem by several laboratories.
The list is not random: actives were taken first. Their share in the collection is about 1.3%.
CCHFV vOTU inh – CCHFV vOTU protease inhibitors, primary screen, biochemical, Pep-AMC substrate, fluorescence; Crimean-Congo hemorrhagic fever virus L polyprotein viral ovarian tumor (vOTU) protease …; inhibition, % at 11.5 µM; 370,000 compounds, 0.55% hits; AID 651958, 2012; in the data active means inhibition above about 30%; further: 0% = vehicle wells with enzyme and 100% = no enzyme wells
VHR inh abs – VHR1 phosphatase inhibitors, primary screen, biochemical, absorbance, uHTS | Dual specificity protein phosphatase 3 (Homo sapiens), P51452 | recombinant VHR phosphatase, pNPP absorbance | inhibition, % at 13.3 µM | 290,000 compounds, 0.52% hits | AID 1654, 2009; in the data active means inhibition above about 50%
Target sequence (P51452 whole entry, looked up): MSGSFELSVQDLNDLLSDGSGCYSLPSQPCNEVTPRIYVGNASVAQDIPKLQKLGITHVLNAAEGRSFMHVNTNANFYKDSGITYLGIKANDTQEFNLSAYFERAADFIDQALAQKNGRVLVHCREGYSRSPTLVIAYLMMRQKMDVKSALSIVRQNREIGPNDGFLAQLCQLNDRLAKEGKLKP
Mtb hypoxia rep – PubChem AID 1159583 | fluorescence inhibition, % (concentration not given with the values) | M. tuberculosis hypoxia-regulated fluorescent reporter, fluorescence | 300,000 compounds, 0.1% hits; in the data active means fluorescence inhibition mostly above about 23%, no sharp cut-off; inactive means mostly below about 17%
SSB-PriA inh – inhibitors of Klebsiella pneumoniae PriA binding to SSB C-terminal tail, primary screen, biochemical, AlphaScreen. AlphaScreen SSBct-PriA binding, biotinylated peptide. 430,000 compounds, 0.6% hits. PriA–SSB C-terminal tail interaction (Klebsiella pneumoniae). inhibition, % at 33 µM; in the data active means inhibition mostly above about 37%, no sharp cut-off; inactive means mostly below about 20%;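 further: plate controls were negative control peptide for no effect and reference peptide for full effect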
3CLpro inhibitor – SARS-CoV 3CLpro protease inhibitors, primary screen, biochemical, quenched FRET. recombinant SARS-CoV 3CLpro, quenched FRET peptide cleavage. inhibition, % at 6 µM. 290,000 compounds, 0.14% hits. AID 1706, 2009; in the data active means inhibition above about 12%
Active calls of the source: *; . = no result shown; ! = a repeat was not active.

SMILES | CCHFV vOTU inh | VHR inh abs | Mtb hypoxia rep | SSB-PriA inh | 3CLpro inhibitor
Cc1cccc(-c2noc(-c3sccc3S(=O)(=O)N(C)c3ccc(C)c(F)c3)n2)c1 | . | . | . | -13.0 | .
CC1=CC(C)(C)Nc2ccc(OC(=O)C(C)N3C(=O)c4ccccc4C3=O)cc21 (stereo not given) | -3.3 | 12.7 | 1.7 | 42.5* | 1.1
O=C(Cc1ccccc1)Nc1ccc(Nc2ccc(-n3cccn3)nn2)cc1 | . | . | . | 52.0* | .
CCc1ccc(N(C(=O)c2csnn2)C(C(=O)NC2CCCC2)c2cccnc2)cc1 (stereo not given) | -2.0 | 8.0 | 6.5 | -0.7 | 5.4
CSCC(C)(O)CNC(=O)CSC1CCCC1 (stereo not given) | . | . | . | -3.0 | .
Cc1cc(C(=O)Nc2nc(C(=O)Nc3cccc(NS(C)(=O)=O)c3)co2)no1 | . | . | . | -10.0 | .
Cc1cccc(NS(=O)(=O)c2csc(C(N)=O)c2)c1C | -12.2 | 52.6* | -2.5 | -9.1 | -7.4
CNC(=S)NNC(=O)c1ccccn1 | . | . | . | 152.5* | .
Nc1n[nH]c(C(=O)N/N=C\c2cccs2)n1 | . | . | . | 50.0* | .
O=C(OC1CCCCC1)c1ccc2c(c1)C1C=CCC1C(C(=O)O)N2 (stereo not given) | . | 87.4* | . | . | 1.4
COc1ccc(S(=O)(=O)N2CCOC2CNC(=O)C(=O)NCCCn2ccnc2)cc1 (stereo not given) | . | . | . | 102.5* | .
C=C(C)C(=O)Nc1cccc(C2=NOC3(C2)C[C@@H](C(N)=O)N(C(=O)c2ccc(OC)cc2)C3)c1 (stereo not given in full) | . | 45.3 | . | 47.8* | .
Cc1c(C(=O)Nc2cc(-n3cncn3)ncn2)cnn1-c1ccccc1 | . | . | . | 0.0 | .
N#Cc1nc(COc2ccc(Cl)cc2)oc1N1CCCCCC1 | 9.3 | -14.5 | . | 51.9* | 8.2
O=C(NCC[C@H](O)c1ccoc1)C(=O)Nc1ccc(F)cc1F | . | . | . | -4.0 | .
COc1ccc(F)cc1S(=O)(=O)N1CCCSCC1CN1CCOCC1 (stereo not given) | . | . | . | -4.0 | .
O=C(Cc1ccccc1Cl)N(CC(F)(F)F)C1CCOCC1 | . | . | . | -30.0 | .
COc1ccc(-c2cnc(S(=O)CC(=O)NCCc3ccccc3)n2C)cc1 (stereo not given) | . | . | . | -3.0 | .
CCOC(=O)/C(C#N)=C/c1ccc(-c2ccsc2C(=O)OC)o1 | -5.4 | 52.7* | 1.2 | -11.7 | 2.4
O=C(NCCN1CCOCC1)c1ccc2c(c1)N(Cc1ccc(F)cc1)C(=O)CS2 | 2.1 | 6.6 | -5.2 | 10.4 | 10.3
Cc1cc(C(F)(F)F)nc(CCNC(=O)c2cnc3ccccc3n2)n1 | . | . | . | 18.0 | .
CC1CCN(S(=O)(=O)N2CCCC(C(=O)NCc3ccccc3Cl)C2)CC1 (stereo not given) | 2.6 | 35.4 | -3.8 | 7.7 | -0.5
Cc1nc(N2CCN(C(=O)c3ccccc3Br)CC2)cc(C(F)(F)F)n1 | . | . | . | 1.0 | .
O=C(O)c1ccc(NC(=S)NC(=O)C(c2ccccc2)c2ccccc2)cc1 | 12.6 | 63.3 | 0.7 | -0.3 | 2.2
O=C(CCS(=O)(=O)c1ccccc1)Nc1ccc(-c2cn3c(n2)SCC3)cc1 | . | . | . | -2.0 | .
SMILES | CCHFV vOTU inh | VHR inh abs | Mtb hypoxia rep | SSB-PriA inh | 3CLpro inhibitor
COc1ccc(NC(=O)CN2C(=O)S/C(=C/c3cccn3-c3ccc(C(=O)O)cc3)C2=O)cc1 | 12.1 | 57.1* | . | . | -1.9
CC(=O)c1ccc2noc(-c3ccccc3)c2c1 | -9.7 | 26.1 | -4.1 | -18.0 | -5.7
COc1cc(/C=C/CN2CCC(CO)(CC3CCCCO3)CC2)ccc1O (stereo not given) | 2.0 | 51.4* | -12.4 | -14.5 | 8.9
O=C(O)c1cc(N/N=C/c2ccc(N3CCOCC3)s2)ccc1Cl | 31.2* | -3.6 | . | . | 4.4
O=C(C1CCCC1)N1CCO[C@H](c2ccc(C(F)(F)F)cc2)C1 | . | . | . | -16.0 | .
O=C(Nc1nnc(-c2ccco2)o1)C1CC(=O)N(c2ccccc2)C1 (stereo not given) | . | . | . | 65.0* | .
COc1cccc(CC(=O)NC2CCCN(Cc3ccc(Cl)cc3)C2)c1 (stereo not given) | -7.8 | 53.3* | 11.8 | -8.7 | -3.2
CCN1CCCc2cc(CN(CCN3CCOCC3)C(=S)Nc3cccc(Cl)c3)ccc21 | -7.7 | 22.3 | -16.1 | 52.1* | 1.1
O=C(NCCCS(=O)(=O)N1CCN(c2ccccn2)CC1)c1ccc(F)cc1F | . | . | . | -6.0 | .
OC(Cn1c2ccccc2c2ccccc21)C[n+]1cccc2ccccc21 (stereo not given) | -2.1 | 56.7* | 14.3 | -6.8 | 1.0
COc1ccc(CN2CCNCC2)cc1 | -7.3 | 59.7* | 6.2 | -0.9 | -2.5
COc1ccc(CN(CC(=O)NC2CCCC2)S(=O)(=O)c2cccnc2)cc1 | . | . | . | -16.0 | .
COc1cc(OC)c(C2CC(=O)N3CN(C)CSC3=C2C#N)cc1OC (stereo not given) | 5.8 | 8.7 | 1.7 | -2.9 | -0.7
CCNC(=S)NCc1ccc2[nH]c(C)cc2c1 | -3.2 | 3.9 | 1.9 | 63.0* | 1.3
O=c1c2cc(Br)ccc2nc(-c2ccc(Cl)cc2)n1O | -10.8 | 52.3* | 1.9 | -4.2 | 1.4
C/C(=N/NC(N)=S)c1ccc(O)cc1 | . | . | . | 7.0 | .
Cc1ccc(Nc2ccc(NC(=O)Cc3ccccc3)cc2)nn1 | . | . | . | -2.0 | .
CN(C)c1ccc(/C=C/C=C/c2sc3ccccc3[n+]2C)cc1 | -11.3 | -0.7 | . | 40.5* | -1.4
COc1ccc(C)cc1NC(=O)C(=O)NCC(c1ccc2c(c1)CCN2C)N(C)C (stereo not given) | . | . | . | 53.0* | .
O=C(/C=C/c1cccs1)NCCn1ccnc1-c1ncccn1 | . | . | . | 116.5* | .
c1ccc(Nc2ccccc2Nc2ccccn2)nc1 | 5.3 | 22.0 | 3.4 | 10.3 | -191.5
COc1ccccc1C(=O)N1CCN(Cc2nc3ccccc3[nH]2)CC1 | . | . | . | -8.0 | .
O=C(Oc1c(CN2CCOCC2)cc(Cl)c2cccnc12)c1ccccc1F | -20.0 | 44.0 | 5.9 | 58.3* | -1.6
COc1ccc(N(CC(=O)NCCSc2ccccc2)S(C)(=O)=O)cc1 | -14.7 | 23.4 | -2.5 | -7.6 | -0.2
O=C(O)c1ccnc(Br)c1 | . | . | . | -6.0 | .
SMILES | CCHFV vOTU inh | VHR inh abs | Mtb hypoxia rep | SSB-PriA inh | 3CLpro inhibitor
CC(=NNC(=S)NCCc1ccccc1)c1ccc(C)cc1 | . | . | 8.3 | 2.4 | .
COc1ccc(NC(=O)c2c(OC)cccc2OC)c(OC)c1 | 5.9 | 5.0 | 11.1 | 66.9* | -2.2
CC1Oc2ccccc2N(CC(=O)Nc2nc(-c3ccccn3)cs2)C1=O (stereo not given) | . | . | . | 57.8* | .
CC(=O)Oc1oc(-c2ccccc2)nc1C=Nc1ccccc1 | 5.5 | 51.7* | . | -3.3 | 4.3
COc1ccc(CCn2c(C3CCCCC3)nc3c(c(=O)c4ccccc4n3C)c2=O)cc1 | 0.0 | 16.5 | -1.4 | 1.3 | 0.8
Cc1cccc(N(Cc2ccccc2)C(=O)CCl)c1 | 15.6 | 32.4 | 36.0* | 0.2 | 5.5
O=C(O)CNC(=O)CN1C(=O)c2cc(Cl)c(Cl)cc2C1=O | . | . | . | 0.0 | .
O=[N+]([O-])c1ccc(N2CCNCC2)c2ncccc12 | . | -5.4 | . | 53.0* | 5.4
COc1ccc(C2=NOC(C(=O)N3CCN(C(=O)c4ccco4)CC3)C2)cc1OC (stereo not given) | 2.8 | 5.3 | -3.1 | -3.7 | 5.1
O=S(=O)(NCCc1nc(C2CC2)cc(C(F)(F)F)n1)c1ccc2c(c1)OCCO2 | . | . | . | -6.0 | .
O=C(NCc1ccccc1)C1CCN(S(=O)(=O)c2ccc(N3CCCC3=O)cc2)CC1 | -1.1 | 52.5* | -10.2 | -2.5 | -4.3
